# CHRM1 antagonist = blocks human M1 muscarinic receptor; 360,000 tested, 1.3% active; inhibition, % at 3 µM; CHO-K1 hM1, Fluo-8 calcium fluorescence, ACh EC80 antagonist;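 active means percent inhibition above its own plate's cutoff, namely the mean of that plate's compound wells plus 3 SD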;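 further: peak over basal fluorescence ratio during 140 s after agonist addition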
# Target sequence (P11229 whole entry, looked up): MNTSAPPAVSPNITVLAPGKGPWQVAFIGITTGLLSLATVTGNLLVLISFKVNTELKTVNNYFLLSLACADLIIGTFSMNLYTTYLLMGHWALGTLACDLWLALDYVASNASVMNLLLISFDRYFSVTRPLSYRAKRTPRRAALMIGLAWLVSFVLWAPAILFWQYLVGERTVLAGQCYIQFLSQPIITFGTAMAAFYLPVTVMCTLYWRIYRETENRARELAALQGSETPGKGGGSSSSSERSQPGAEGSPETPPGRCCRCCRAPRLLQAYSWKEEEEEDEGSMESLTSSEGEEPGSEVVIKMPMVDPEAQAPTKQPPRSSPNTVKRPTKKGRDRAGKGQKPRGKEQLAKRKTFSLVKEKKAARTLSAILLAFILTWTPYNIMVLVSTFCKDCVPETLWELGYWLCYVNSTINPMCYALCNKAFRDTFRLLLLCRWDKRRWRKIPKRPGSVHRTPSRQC
# M1 ag = agonists of human M1 muscarinic receptor; CHO-K1 hM1, Fluo-8 calcium fluorescence, agonist mode; 0% DMSO, 100% acetylcholine EC100; P11229; AID 588814; 360,000 tested, 0.33% active; activation, % at 3 µM;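 active means activation above the run's mean compound activation plus 3 SD, cut at about 16% in these data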;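 further: peak over basal fluorescence ratio within a 140 s kinetic read after compound addition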
# SKN-1 block = C. elegans SKN-1 inhibition; C. elegans VP596 Pgst-4::GFP/RFP ratio, acrylamide-induced, 24 h; AID 624304; inhibition, % at 21.8 µM; 360,000 tested, 0.49% active;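 active means interference check ratio from 0.5 to 1.5 plus GFP to RFP signal ratio inhibition reaching or exceeding a fixed threshold, cut at about 30% in these data, passing the limit was not always enough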
# M1 PAM = human CHRM1 positive allosteric modulation | AID 588819 | activation, % at 3 µM | P11229 | CHO-K1 hM1, Fluo-8 calcium fluorescence, ACh EC20; 0% = ACh EC20, 100% = maximal ACh | 360,000 tested, 0.088% active; in the data active means activation above about 19%, passing the limit was not always enough
# Myeloid diff MLP = promotes myeloid progenitor differentiation. ER-HoxA9 myeloid progenitors, lysozyme-GFP differentiation, flow cytometry. calls only at 10 µM. 360,000 tested, 1% active;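 active means normalized GFP-positive differentiation at or above the plate's own cutoff, the solvent-only control mean plus 3 SD; inconclusive means no clear call, values can overlap the other calls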;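 further: cells exposed to compound for four days before flow analysis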
# ATG4B inhibitor = inhibitors of human ATG4B cysteine protease; Q9Y4P1; ATG4B cleavage of LC3-PLA2, NBD-HPC fluorescence, 1 h; inhibition, % at 8.33 µM; 340,000 tested, 0.51% active; in the data active means inhibition above about 40%
# Myeloid diff CP1 = myeloid differentiation induction; shares compounds with Myeloid diff MLP; ER-HoxA9 myeloid progenitors, GFP/Mac1 double-positive flow; calls only; 2,300 tested, 2% active;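 active means share of green or green-and-red cells above 9 and 9% in run 1 or 4 and 3% in run 2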
# GFP autofluor = counter-screen for myeloid differentiation promoters: compound fluorescence. shares compounds with Myeloid diff MLP. ER-HoxA9 myeloid progenitors, no estrogen, GFP autofluorescence flow cytometry; vehicle wells 0%, positive control 100%. fluorescence response, % (test concentration not listed). 2,300 tested, 7.4% active. AID 651707;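 active means over 5% cells positive for green fluorescent reporter, or over 2% positive for both it and APC stain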
# A number is an active result; – = inactive; ? = inconclusive; · = no result shown; + = active, no number. Hits are enriched below; roughly 3.5% of the tested compounds scored in any of these assays.
SMILES,CHRM1 antagonist,M1 ag,SKN-1 block,M1 PAM,Myeloid diff MLP,ATG4B inhibitor,Myeloid diff CP1,GFP autofluor
Cc1ccc(OCc2nc3ccccc3n2C(C)C(=O)Nc2c(C)cccc2C)cc1 (centres undefined),·,·,–,·,–,·,·,·
CC1=C(CC(=O)c2ccccc2)C(=O)c2ccccc2C1=O,–,–,–,–,+,–,–,4.2
COC(=O)[C@@]12CCCN1[C@H](c1ccc(-c3ccc4c(c3)OCO4)cc1)[C@H]1C(=O)N(C)C(=O)[C@H]12,–,–,–,–,–,–,·,·
O=C(CSc1nnc2scc(-c3ccccc3)n12)N1CCCc2ccccc21,–,–,–,–,–,–,–,–
Cc1cccc(NC(=O)C(=O)NCCc2c[nH]c3ccccc23)c1C,–,–,–,–,–,–,–,–
Cc1ccc(S(=O)(=O)c2nc(S(C)(=O)=O)sc2N2CCOCC2)cc1,–,–,–,–,–,–,–,–
COCC(=O)N(C)C[C@H]1Oc2ncc(Br)cc2C(=O)N([C@@H](C)CO)C[C@H]1C,–,–,–,–,–,·,·,·
CC(=O)Nc1ccc(C2=CC(=O)C[C@H](c3ccc(Cl)cc3)C2)cc1,–,–,–,–,–,–,+,–
Cc1ccc(-c2nn3c(C)nnc3s2)cc1NC(=O)CSc1ccc(Cl)cc1,–,–,–,–,+,–,+,–
Cc1ccc(NC(=O)CSc2nc3c(c(=O)[nH]2)CCC3)c(C)c1,–,–,–,–,–,–,·,·
COc1ccccc1N1CCN(S(=O)(=O)CC23CCC(CC2=O)C3(C)C)CC1 (centres undefined),–,–,–,–,–,–,–,–
CCc1nc(SCC(=O)c2c[nH]c3ccccc23)n[nH]1,–,–,–,–,–,–,–,–
CCN1C(=O)/C(=C/c2ccc(N3CCCC3)cc2)NC1=S,56.0,56.9,–,–,+,–,–,93.0
COc1ccccc1NS(=O)(=O)c1ccc2[nH]c(=S)oc2c1,–,–,–,–,–,–,·,·
O=C(CN1CCN(c2ccccn2)CC1)Nc1ccccc1Br,–,–,–,–,–,–,·,·
C[C@@H]1CN([C@H](C)CO)C(=O)c2cccc(NS(=O)(=O)c3ccccc3)c2O[C@H]1CN(C)C,–,–,–,–,–,–,·,·
O=[N+]([O-])c1ccc(/C=[N+](\[O-])[C@@H]2CCCC[C@@H]2/[N+]([O-])=C/c2ccc([N+](=O)[O-])o2)o1,–,–,–,–,+,–,–,–
Cc1cc(C(C)(C)C)ccc1OCCN1CCCC1,–,–,–,–,–,–,·,·
CCN1CCN(CC(=O)Nc2ccc(S(=O)(=O)N3C(C)CCCC3C)cc2)CC1 (centres undefined),24.1,–,–,–,–,–,–,–
Cc1cccc(-c2ccc([N+](=O)[O-])cc2CN2CCN(c3ncc(Cc4ccccc4)cn3)CC2)c1,·,·,–,·,–,·,·,·
Cc1ccc(C(=O)NNC(=O)CSc2nnc(-c3ccncc3)n2-c2ccc(C)cc2)cc1,–,–,–,–,–,·,–,–
COc1cc(CC(=O)OCC(=O)c2c[nH]c3ccccc23)cc(OC)c1OC,–,–,–,–,–,–,–,9.7
CCOC(=O)c1c(C)c(C(=O)Nc2cc(OC)ccc2OC)c(C)n1CC,–,–,–,–,+,–,–,–
COc1cc(OC)cc(C(=O)NNC(=O)c2ccccn2)c1,–,–,–,–,+,–,–,–
CCCCn1c(=O)c(-c2ccccc2)c(O)c2ccccc21,–,–,–,–,–,–,·,·
SMILES,CHRM1 antagonist,M1 ag,SKN-1 block,M1 PAM,Myeloid diff MLP,ATG4B inhibitor,Myeloid diff CP1,GFP autofluor
CC(C)(C)NC(=O)CCN(/N=C/c1ccc([N+](=O)[O-])o1)C1=NS(=O)(=O)c2ccccc21,–,–,–,–,+,–,–,–
COc1ccc(CCC(=O)N2CCCC(Nc3ccc(C)c(C)c3)C2)cc1OC (centres undefined),–,–,–,–,–,–,·,·
CS(=O)(=O)c1ccc2nc(NC(=O)Cc3ccccc3)sc2c1,–,–,–,–,–,–,·,·
COc1ccc([C@H]2C[C@H](n3cc(-c4ccc(F)cc4)nn3)[C@@H](O)CN2CC2CCCCC2)cc1,–,–,–,–,+,·,–,–
Cc1ccc(N(Cc2cc3ccccc3[nH]c2=O)S(=O)(=O)c2ccccc2)cc1,–,–,–,–,–,–,·,·
CC[C@@]1(C(=O)OC)N[C@H](CN(C)S(=O)(=O)c2ccc(-c3ccccc3)cc2)[C@@H]2C(=O)N(C)C(=O)[C@@H]21,–,–,–,–,–,–,–,–
COc1ccc(S(=O)(=O)N2CCCCCC2)cc1N,–,–,–,–,–,–,·,·
O=C(OCC1CCNCC1)c1ccc(F)cc1,–,–,–,–,–,–,·,·
COc1cccc(OC)c1C(=O)Nc1nc2ccc(S(C)(=O)=O)cc2s1,–,–,–,–,+,–,–,–
COc1ccc(C(=O)OCc2cc(C)ccc2C)cc1S(=O)(=O)N1CCCC1,–,–,–,–,+,–,–,–
Cc1ccc(Oc2ccc(-c3nc(N)nc(N)n3)cc2)cc1,–,–,–,–,+,–,–,–
Cc1cc(NC(=O)C(C)Sc2nnc(NCc3ccco3)s2)no1 (centres undefined),–,–,–,–,+,–,–,–
O=C(Nc1ccccc1Oc1ccccc1)c1cnccn1,–,–,–,–,–,–,·,·
Cn1c(CSCc2ccccc2Cl)n[nH]c1=S,–,–,–,–,–,–,·,·
O=C(COC(=O)c1cccnc1Cl)Nc1ccc2c(c1)OCCO2,–,–,–,–,+,–,–,–
NC(=O)C1CCN(C(=O)c2ccco2)CC1,–,–,–,–,–,–,–,–
FC(F)(F)c1cc(-c2ccco2)nc(NCc2ccccc2)n1,–,–,–,–,–,–,·,·
O=C(NCc1nnnn1-c1ccc(F)c(F)c1)c1ccc2c(c1)OCO2,–,–,–,–,–,–,·,·
CCCCCCCCC1=NCCc2c1[nH]c1ccccc21,–,–,–,–,–,–,–,–
CC(=O)NC(=S)Nc1ccc(NC(=S)NC(=O)c2cccs2)cc1,–,–,–,–,–,–,·,·
CC(C)CNC(=O)NC(=O)COc1c(F)c(F)cc(F)c1F,–,–,–,–,–,–,·,·
Cc1ccc(S(=O)(=O)N(C)C[C@H]2Oc3c(NC(=O)Nc4cccc5ccccc45)cccc3C(=O)N([C@@H](C)CO)C[C@@H]2C)cc1,–,–,–,–,–,·,–,–

# Screens (PubChem BioAssay)
